The list is not random: actives were taken first. Their share in the collection is about 7.1%.
ELG1 genotox = induces genotoxicity in HEK293T cells with luciferase-tagged ELG1. HEK293T ELG1-luciferase reporter, luminescence, 16 h. Potency, µM (series often up to 46 µM), without a hit: top-dose activity change, positive = activation, actives largely listed as activators. AID 504466. 330,000 tested, 1.3% active; further: % of control where 0% means no effect; nearly all actives have a fitted effect of over 60% in size
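Reporter readout depends on ELG1 protein level, which increases with genetic stress. After 16 hr compound exposure at 37 °C, luciferase activity was quantified using ONE-Glo.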
MCF10A rerep = DNA re-replication induction in MCF 10a cells; Potency, µM (doses to about 46.1 µM), for inactives: at the highest dose activity, positive = re-replication, most hits filed as activators; 350,000 tested, 2.9% active; MCF 10A DNA re-replication, Hoechst nuclear intensity, 48 h; further: % of control where 0% means no effect; nearly all actives have a fitted effect of over 50% in size
ELG1 DNA repair = ELG1-dependent DNA repair inhibition; Potency, µM (top dose mostly 46.1 µM), for the others: at the highest dose activity change, negative = inhibition, actives largely listed as inhibitors; HEK293T ELG1-luciferase reporter, luminescence, 16 h; DNA damage induced by 5-fluorouridine; AID 504467; 330,000 tested, 2.3% active; further: on the % scale 0 is the no-effect control and ±100 the full control effect; nearly all actives have a fitted effect of over 55% in size
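DMSO vehicle served as the neutral condition. Each well held 2,000 cells given 5-fluorouridine plus compound; after 16 hr at 37 °C/5% CO2, ONE-Glo was added and luciferase measured 30 min later.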
AT treatment = potential ataxia-telangiectasia treatments restoring KAP-1 phosphorylation. F2112 A-T fibroblasts, KAP-1 phosphorylation AlphaLISA; neocarzinostatin DNA damage 30 min before lysis. Potency, µM (highest dose often 57.5 µM), without a hit: top-dose activation, usual class: activators. 320,000 tested, 0.19% active; further: % of control where 0% means no effect; nearly all actives have a fitted effect of over 45% in size
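hTERT-immortalized A-T patient fibroblasts (F2112), 500 cells/well in OPTI-MEM, 1% FBS, got compounds for 60 min, then NCS for 30 min at 37C. Lysates were then assayed for phospho-KAP-1 by AlphaLISA (anti-pKAP1 donor, anti-KAP1 acceptor beads), 6 hr at 25C.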
SW480 rereplic = inducers of DNA re-replication in SW480 colon cancer cells. SW480 DNA re-replication, Hoechst DNA content imaging, 48 h. Potency, µM (highest dose often 46.1 µM), without a hit: at the top dose re-replication activation, actives largely listed as activators. 340,000 tested, 1.8% active. AID 624297; further: % of control where 0% means no effect; nearly all actives have a fitted effect of over 55% in size
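DNA re-replication was detected as more nuclei of elevated Hoechst intensity after 48 hr exposure to compound (23 nL pinned per well of 250 cells).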
p53 reactivator = re-activators of mutant p53 | 320,000 tested, 0.063% active | H1299 p53-A138V BP100-luciferase reporter, luminescence, 24 h | Potency, µM (top dose mostly 92.2 µM), inactives show top-dose activity change, positive = activation, most hits filed as activators; further: % of control where 0% means no effect; nearly all actives have a fitted effect of over 45% in size
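H1299 (p53-null), stable ts p53-A138V + BP100-Luc; 1000 cells/well, Opti-MEM/10% FBS; cpd 4 pt, 1:5; 24 h, 37 deg C, 5% CO2; detection reagent 10 min RT; luminescence.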
Numbers without * were called inactive; ? = inconclusive; nt = not tested or not shown. The call rests on the fitted dose curve; in most records, active means well fitted curve in the direction sought with a large enough effect; inconclusive means small, poorly fitted or top-dose-only effect, or another doubt; inactive means no such curve, though single readings can be large; an effect the other way counts as inactive or inconclusive. Potency means the concentration at half of the fitted maximal effect.

SMILES	ELG1 genotox	MCF10A rerep	ELG1 DNA repair	AT treatment	SW480 rereplic	p53 reactivator
O=[N+]([O-])c1ccc(N2N=C(c3ccccc3)CC2c2ccccc2O)cc1 (stereo not given)	-5.6%	nt	-16.0%	-6.6%	nt	-10.0%
CCn1cc(C(=O)O)c(=O)c2cnc(N3CCN(C(=S)Nc4ccccc4Cl)CC3)nc21	-8.6%	-8.5%	11.6µM*	-15.2%	25.7%	0.0%
O=C(Oc1c(CN2CCOCC2)cc(Cl)c2cccnc12)c1ccccc1	-17.1%	?	23.1µM*	-1.1%	8.2µM*	9.2%
O=C(C1=NNCC1c1ccccc1)C1CO1 (stereo not given)	-1.6%	23.1µM*	0.2%	3.9%	16.4µM*	16.4%
COC(=O)c1cc(C(=O)c2cc(F)ccc2O)cn2c(=O)c3c(C)c(C)sc3nc12	-4.6%	3.66µM*	?	-6.7%	?	2.4%
CCOC(=O)c1cc2ccc3ccccc3c2oc1=O	3.7%	6.8%	0.2%	3.4%	?	-11.3%
CC1(C)Cc2c(sc3c2c(=N)n(Cc2ccco2)c(=O)n3CC(=O)Nc2ccccc2)CO1	2.0%	1.7%	9.2µM*	-1.7%	11.8%	-1.2%
Cc1c(C)n(-c2ccccc2)c2ncnc(NCCN(C)C)c12	-0.5%	22.0%	-3.1%	5.4%	-9.3%	?
C=CCC[C@H](Cc1ccc(F)cc1)C(=O)OC[C@@H](NC(=O)[C@H](CC=C)CC(=O)NCCO)C(C)(C)C	-0.6%	6.9%	6.1%	5.2%	-2.7%	-1.5%
Cc1cc(C(=O)N/N=C/c2cc(Br)ccc2OC(=O)c2ccccc2Cl)n[nH]1	?	?	?	2.7%	7.31µM*	2.8%
COc1ccccc1C=Cc1ccnc2ccccc12	nt	?	nt	nt	1.6%	nt
COc1cc(/C=C2\SC(=O)N(CCNC(=O)c3c(C)noc3C)C2=O)cc(OC)c1OC	-1.2%	4.0%	18.3µM*	4.5%	3.4%	6.1%
O=C(CN1CCN(S(=O)(=O)c2ccc(Cl)c(Cl)c2)CC1)N1CCCC1	3.1%	9.0%	25.2%	4.5%	-4.2%	0.5%
OCCC1CN(Cc2cnc(-c3ccc(Cl)cc3)nc2)CCN1C1CCCC1 (stereo not given)	-0.3%	2.4%	6.51µM*	-1.3%	29.9%	-6.6%
COc1cc(/C=C2\CC/C(=C\c3cc(OC)c(O)c(OC)c3)C2=O)cc(OC)c1O	-9.2%	?	7.31µM*	-6.1%	?	-7.2%
Cc1ccc2c(CSc3nnnn3C)cc(=O)oc2c1	4.6%	-1.9%	17.1%	-2.9%	-4.9%	-5.9%
COc1ccc(C(=O)/C=C/Nc2cccc(O)c2)cc1	1.46µM*	0.0%	?	-7.9%	-7.4%	?
N/C(=N\NC(=O)c1ccc(F)cc1)c1cc2ccccc2oc1=O	1.5%	-2.9%	0.7%	-0.3%	0.7%	2.3%
COc1ccc(-c2cc3nc(C)cc(-c4ccc(OC)cc4)n3n2)cc1	2.5%	11.6µM*	0.7%	?	?	13.2%
CCC(CO)Oc1cc(NC(=O)c2ccccc2F)c2ncn(C(C)C)c2c1 (stereo not given)	-3.1%	-1.9%	5.17µM*	11.4%	0.9%	-2.1%
COc1ccc(-c2csc(NC(=S)NC(=O)c3cccs3)n2)cc1OC	-8.8%	?	20.6µM*	7.9%	-12.3%	-4.0%
COc1ccccc1N(C)S(=O)(=O)c1ccc(C(=O)Nc2cccc(Br)c2)cc1	-18.0%	?	18.3µM*	0.5%	?	-0.8%
CC(=O)N1CCN(CC(=O)Nc2ccccc2C(=O)NCc2ccc(C)cc2)CC1	-13.5%	0.9%	-14.9%	6.7%	2.2%	5.0%
Oc1ccc(COCc2ccc(F)cc2)c2cccnc12	nt	nt	nt	1.9%	nt	nt
CN1CCN(Cc2cc(COCc3ccccc3)c3cccnc3c2O)CC1	8.0%	?	?	-11.6%	6.31µM*	3.6%
SMILES	ELG1 genotox	MCF10A rerep	ELG1 DNA repair	AT treatment	SW480 rereplic	p53 reactivator
O=C(NCCc1ccc(F)cc1)c1cc([N+](=O)[O-])ccc1N1CCOCC1	-1.9%	-3.5%	0.5%	-12.5%	-9.3%	4.5%
COc1ccc(Cl)cc1NC(=O)CN(C)C(=O)c1cc2c(s1)CCCC2	-10.5%	?	?	-3.5%	18.4µM*	-12.0%
CCOc1ccc(N2C(=O)CC(/C=C3/N(C)c4ccccc4C3(C)C)C2=O)cc1 (stereo not given)	nt	0.3%	nt	nt	5.1%	nt
CC(C)(C)NC(=O)COC(=O)c1c2c(nc3ccccc13)CCC2	-19.0%	4.6%	?	3.8%	-7.7%	-7.2%
Cc1ccnc2nc(C(=O)OCC(=O)N(Cc3ccccc3)C(C)(C)C)nn12	-1.3%	-4.2%	-1.6%	-3.9%	1.7%	0.7%
COCCCNC(=O)c1c(N)n(/N=C/c2ccccn2)c2nc3ccccc3nc12	1.9%	?	4.61µM*	0.1%	?	-2.1%
Cc1ccc(S(=O)(=O)N(C(=O)c2ccncc2)c2ccc(OC(=O)c3ccncc3)c3ccccc23)cc1	-13.2%	?	18.4µM*	1.3%	12.9%	-26.1%
O=C(NC1CCCCC1)c1cc(S(=O)(=O)N2CCOCC2)c(Cl)cc1Cl	-2.4%	-3.8%	?	8.7%	26.2%	4.3%
O=C(O)C1CCN(S(=O)(=O)c2ccc(Cl)s2)CC1	3.6%	-3.2%	4.8%	8.6%	-7.6%	3.8%
CCN(CC)S(=O)(=O)c1ccc(N2CCCC2)c(NC(=O)C2CSC3(C)CCC(=O)N23)c1 (stereo not given)	-4.4%	-0.3%	-17.5%	5.7%	2.5%	-3.5%
Cc1ccc(C(=O)N(CCc2ccccc2)Cc2ccccc2)cc1S(=O)(=O)N1CCOCC1	nt	1.2%	nt	nt	5.1%	nt
COc1ccc(CCN2CC(C(=O)NCCc3ccccc3C(F)(F)F)CCC2=O)cc1 (stereo not given)	15.8%	-6.0%	?	2.1%	-5.0%	15.6%
CCOC(=O)N1CCN(S(=O)(=O)c2ccc(C(=O)Nc3nc4ccc(F)cc4s3)cc2)CC1	-0.8%	16.4µM*	-23.6%	-7.7%	6.8%	-0.7%
Cc1cc(S(=O)(=O)Nc2ccc(C(=O)NCC(C)(C)N3CCOCC3)cc2)ccc1F	2.5%	-36.3%	-9.8%	6.4%	-6.8%	-10.0%
CCn1cc(C(=O)O)c(=O)c2cnc(N3CCN(C(=S)Nc4ccc(F)cc4)CC3)nc21	-2.4%	-1.1%	-0.5%	0.0%	-10.7%	5.8%
CCOC(=O)C(C)Oc1cccc2c(=O)n(CC(=O)NCc3ccc4c(c3)OCO4)ccc12 (stereo not given)	9.3%	6.51µM*	?	11.4%	4.11µM*	-5.8%

Screens deposited in PubChem by National Center for Advancing Translational Sciences (NCATS).
